EPAC1 agonist: agonists of human EPAC1. Potency, µM (top dose mostly 154 µM), usual class: activators. EPAC1 agonist qHTS, biochemical assay; response scale: 100% = response to 6.5 mM cAMP. actives 0.073% (n = 360,000). AID 720707; note: nearly all actives have a fitted effect of over 60% in size
Target sequence (O95398 whole entry, looked up): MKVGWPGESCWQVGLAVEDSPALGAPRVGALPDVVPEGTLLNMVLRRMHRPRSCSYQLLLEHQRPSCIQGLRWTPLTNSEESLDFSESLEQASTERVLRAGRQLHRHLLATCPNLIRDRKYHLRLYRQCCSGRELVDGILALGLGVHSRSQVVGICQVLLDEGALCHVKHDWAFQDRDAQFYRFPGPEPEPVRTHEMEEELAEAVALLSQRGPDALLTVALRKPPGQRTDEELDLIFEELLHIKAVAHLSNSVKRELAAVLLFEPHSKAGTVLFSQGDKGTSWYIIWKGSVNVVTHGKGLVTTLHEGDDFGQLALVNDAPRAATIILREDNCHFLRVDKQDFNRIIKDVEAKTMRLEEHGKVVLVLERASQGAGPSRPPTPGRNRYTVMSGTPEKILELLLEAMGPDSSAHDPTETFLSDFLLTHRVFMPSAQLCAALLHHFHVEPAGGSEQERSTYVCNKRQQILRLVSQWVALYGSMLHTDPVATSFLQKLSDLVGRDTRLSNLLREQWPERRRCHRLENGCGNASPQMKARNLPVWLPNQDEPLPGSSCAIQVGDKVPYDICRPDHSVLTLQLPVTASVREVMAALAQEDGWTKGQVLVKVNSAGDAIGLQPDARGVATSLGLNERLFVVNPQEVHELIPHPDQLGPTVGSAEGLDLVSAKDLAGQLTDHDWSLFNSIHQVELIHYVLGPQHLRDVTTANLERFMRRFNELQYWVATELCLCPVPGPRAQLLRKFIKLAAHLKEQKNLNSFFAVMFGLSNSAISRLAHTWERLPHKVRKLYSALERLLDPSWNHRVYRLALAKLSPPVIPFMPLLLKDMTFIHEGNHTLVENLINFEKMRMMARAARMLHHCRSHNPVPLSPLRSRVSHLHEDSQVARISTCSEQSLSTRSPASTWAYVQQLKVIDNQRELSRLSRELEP
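Normalized to 6.5 mM cAMP, activity reflects EPAC1-catalysed release of BODIPY-GDP from Rap1B, followed kinetically over 30 min at 480 nm excitation, 540 nm emission. Reaction contained 100 nM EPAC1, 250 nM Rap1B-BODIPY-GDP, 50 uM GDP.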
EPAC1 antagonist: blocks human EPAC1 exchange factor | O95398 | EPAC1 GEF assay, Rap1b-BODIPY-GDP exchange fluorescence | Potency, µM (series often up to 115 µM), actives largely listed as inhibitors | actives 0.14% (n = 360,000) | AID 720709; note: nearly all actives have a fitted effect of over 50% in size
EPAC2 antagonist: blocks human EPAC2 exchange factor. Q8WZA2. EPAC2 GEF exchange of Rap1B-BODIPY-GDP, fluorescence. Potency, µM (titrated, usually from 114 µM), hits mostly inhibitors. actives 0.18% (n = 360,000); note: nearly all actives have a fitted effect of over 45% in size
EPAC2 agonist: activates human EPAC2 exchange factor; Q8WZA2; EPAC2 activation, biochemical qHTS; response scale: 100% = 6.5 mM cAMP response; Potency, µM (highest dose often 154 µM), most hits filed as activators; actives 0.079% (n = 360,000); AID 720711; note: nearly all actives have a fitted effect of over 50% in size
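Each well held 100 nM EPAC2, 250 nM RAP1B-BODIPY-GDP and 50 uM GDP. Fluorescence, read at 5-min intervals to 30 min, was referenced to a 6.5 mM cAMP positive control.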
hERG WT inh: KCNH2 (human, wildtype) channel inhibition | Q12809 | actives 0.37% (n = 340,000) | U2OS, BacMam KCNH2, thallium flux FluxOr; active compounds read low | activity change, % at 1.84 µM;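 active = maximum activity change below -70%; inconclusive = maximum activity change between -70% and -50%; inactive = maximum activity change above -50%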
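U2OS cells transduced with wild-type KCNH2 virus are loaded with FluxOr dye for 45 min, and thallium flux is measured in kinetic reads before and after stimulation buffer. Rate constants are normalized to DMSO controls.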
KCNH2 3.1 block: blocks the human KCNH2 3.1 channel isoform. U2OS KCNH2 3.1, thallium flux FluxOr; active compounds read low. activity change, % (tested at about 1.8 µM). actives 0.95% (n = 340,000). AID 720553;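 active = maximum activity change below -70%; inconclusive = maximum activity change from -70% to -50%; inactive = maximum activity change above -50%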;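 note: thallium influx rate constant from kinetic fluorescence after stimulation buffer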
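Normalized rate constant (relative to positive and negative DMSO controls) derived from a 2 min kinetic fluorescence read after stimulation; U2OS cells expressing the 3.1 isoform via virus at 1.77 x 10^8 /mL.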
Large screens that a line does not name were inactive. In the library only some 1.4% were active in any assay of this set; here they are far more common. Unless noted, calls come from the whole dose curve; as a rule, active = well fitted curve in the direction sought with a large enough effect; inconclusive = small, poorly fitted or top-dose-only effect, or another doubt; inactive = no such curve, though single readings can be large; an effect the other way counts as inactive or inconclusive.

CCOc1ccc(-c2nc[nH]c2[N+](=O)[O-])cc1	KCNH2 3.1 block -198
O=C(Nc1cccc2cccnc12)c1ccc2sc([C@@H]3O[C@H](CO)[C@H](O)[C@H](O)[C@H]3O)nc2c1	none (no result: hERG WT inh, KCNH2 3.1 block)
COc1ccc(OCC(=O)N2CCCC(Nc3ccc(C)c(C)c3)C2)cc1 (stereo not given)	KCNH2 3.1 block -87
COc1ccccc1CCC(=O)OCC(=O)Nc1cc(C)nn1-c1ccccc1	EPAC1 agonist 100µM
O=C(O)CC1S/C(=N\N=C2CCCCCC2)N(c2ccccc2)C1=O (stereo not given)	hERG WT inh -104
Cc1ccc2c(c1)C(=O)C(=O)N2CC(=O)Nc1ccccc1NC(=O)c1ccccn1	none
COc1cc(OC)c(OC)cc1CCC(C)NCCC(c1ccccc1)c1ccccc1 (stereo not given)	hERG WT inh inconclusive, KCNH2 3.1 block -92.1
CCC(CC)NC(=O)Nc1ccccc1C(F)(F)F	hERG WT inh -111.6
C[C@H]1CN([C@@H](C)CO)C(=O)CCCn2cc(nn2)CO[C@@H]1CN(C)C(=O)Nc1ccccc1C(F)(F)F	none
COc1ccccc1C(C(=O)c1ccccc1)c1ccc(O)cc1 (stereo not given)	EPAC2 antagonist 56µM (no result: hERG WT inh, KCNH2 3.1 block)
Cc1onc(-c2c(Cl)cccc2Cl)c1COC(=O)c1ccc([N+](=O)[O-])cc1	none
CCOC(=O)C1=CCN(S(=O)(=O)c2cccc(Cl)c2)C1c1ccccc1 (stereo not given)	EPAC2 antagonist inconclusive (no result: hERG WT inh, KCNH2 3.1 block)
Cn1c2ccccc2c2cc(/C=N/NC(=O)c3cc(O)cc(O)c3)ccc21	EPAC1 antagonist inconclusive
CC1CN(S(=O)(=O)c2cccc(C(=O)N3CCC(C(N)=O)CC3)c2)CC(C)O1 (stereo not given)	none
COc1ccc(/C=N/NC(=O)c2ccoc2C)cc1CN1CCN(c2ccc(F)cc2)CC1	KCNH2 3.1 block -110
CCN(CCn1cccn1)C(=O)CCc1nnc(C2(c3ccc(Cl)cc3)CCC2)o1	hERG WT inh -136.9, KCNH2 3.1 block -194.1
O=c1[nH]cnc(O)c1C(c1ccc([N+](=O)[O-])cc1)c1c(O)nc[nH]c1=O	KCNH2 3.1 block -181
O=C(NCCNC(=O)c1ccc(-c2ccc(Cl)c(Cl)c2)o1)c1cnccn1	none
O=C(COC(=O)CC(c1ccccc1)c1ccccc1)NCc1ccccc1	EPAC1 antagonist inconclusive
COc1ccc(Cn2c(=S)[nH]c3ccsc3c2=O)cc1	none
CC(Nc1nc(-c2ccc(F)cc2)cs1)c1nc2cc(C(F)(F)F)ccc2n1CCCO (stereo not given)	none
OCCC1CN(Cc2nc3ccccc3s2)CCN1CCc1ccccc1 (stereo not given)	none
COCCNC(=O)C1(C)CCCN(C(=O)c2cc(C)oc2C)C1 (stereo not given)	none (no result: hERG WT inh, KCNH2 3.1 block)
CN1C(=O)/C(=C\c2ccccc2F)Sc2ccc(C(=O)NC3CCN(Cc4ccccc4)CC3)cc21	hERG WT inh -83.2, KCNH2 3.1 block -80.6
O=C(CN1CCCCCC1)Nc1ccc(F)c(F)c1	none
O=C(Nc1ccnn1C1CCN(CCCc2ccccc2)CC1)c1cccc(F)c1	hERG WT inh -89, KCNH2 3.1 block -104
CS(=O)(=O)N1N=C(c2ccco2)CC1c1ccc(Cl)cc1Cl (stereo not given)	EPAC2 antagonist 10µM
CCOc1ccc(NS(=O)(=O)c2ccc(C(=O)NCC(c3ccco3)N3CCCCC3)cc2)cc1 (stereo not given)	none
CN(C)CCNC(=O)/C(=C/c1ccc(-c2ccc(Cl)cc2)o1)NC(=O)c1ccccc1	KCNH2 3.1 block -91
COc1ccc(CN2CCc3c([nH]c4ccccc34)C2)cc1Br	none
O=C(C1CCN(CC2CC=CCC2)CC1)N(CCc1ccccc1)Cc1ccccc1 (stereo not given)	none (no result: KCNH2 3.1 block)
CN(CC(=O)Nc1ccccc1C(F)(F)F)C(=O)c1ccc2c(=O)n3c(nc2c1)CCC3	none
CCc1ccc(CN2CCC(n3nccc3NC(=O)c3ccc4c(c3)OCO4)CC2)cc1	hERG WT inh inconclusive, KCNH2 3.1 block -105.6
Cc1ccccc1CS(=O)(=O)Cc1ccc(C(=O)NCCc2ccccc2)o1	KCNH2 3.1 block -71
CC(=O)c1ccc(OCCCC(=O)OCC(=O)Nc2ccc3[nH]c(=O)[nH]c3c2)cc1	none
Cc1cc(NC(=O)CSCC(=O)N(C)Cc2ccc(Cl)c(Cl)c2)no1	hERG WT inh -95
CC1CCN(C(=O)c2ccc([N+](=O)[O-])o2)CC1	KCNH2 3.1 block -72
Cc1ccccc1C(=O)NNC(=O)C(C)N1C(=O)c2ccccc2C1=O (stereo not given)	KCNH2 3.1 block -73.0
CC1CC[C@@]2(OC1)O[C@H]1CC3[C@@H]4C[C@@H](O)[C@@]5(O)C[C@@H](O)[C@H](O)C[C@]5(C)[C@H]4CC[C@]3(C)[C@H]1[C@@H]2C (stereo not given in full)	hERG WT inh -91.8
Cc1cccc(-c2cc3nc4c(c(NCc5ccco5)n3n2)CCCC4)c1	hERG WT inh inconclusive, KCNH2 3.1 block -83
C=C(C1=CCN(S(=O)(=O)C(C)(C)C)[C@@H]1CCO)c1ccccc1	none
O=C(CN1CCN(CC(=O)Nc2ccccc2Cl)CC1)Nc1ccc(F)c(F)c1	hERG WT inh inconclusive, KCNH2 3.1 block -110.9
CCOC(=O)N1CCN(Cc2nc(N)nc(Nc3ccc(OCC)cc3)n2)CC1	KCNH2 3.1 block -86
Cc1ccc([C@H]2C(C(=O)O)=CC[C@@H](c3ccc(C(C)C)cc3)N2S(=O)(=O)c2ccc(C)cc2)cc1	EPAC1 antagonist inconclusive, EPAC2 antagonist inconclusive
Cc1ccc(OCC(=O)Nc2ccc3c(c2)nc(CCN2CCCCC2)n3C)cc1	KCNH2 3.1 block inconclusive
CS/C(Nc1cc(Cl)ccc1Cl)=C(/C#N)C(=O)c1ccco1	EPAC1 antagonist 50µM
Cc1ccc(S(=O)(=O)N2[C@H](CC(=O)c3ccc(F)cc3)OC[C@@H]2C)cc1	none (no result: hERG WT inh, KCNH2 3.1 block)
CCOC(=O)CC1(CCc2ccccc2)Oc2ccccc2O1	none (no result: hERG WT inh, KCNH2 3.1 block)
CCC(Oc1ccccc1)C(=O)Nc1ccccc1N1CCCC1 (stereo not given)	EPAC2 antagonist 50µM
O=C(Cc1ccc([N+](=O)[O-])cc1)N1CCN(c2ccc([N+](=O)[O-])cc2)CC1	hERG WT inh inconclusive, KCNH2 3.1 block -91
CCc1nnc(NS(=O)(=O)c2ccc(NC(=S)NC(=O)/C=C/c3ccc(C(C)C)cc3)cc2)s1	EPAC1 antagonist 79µM, EPAC2 antagonist inconclusive
COc1ccc2nc3ccccc3nc2c1NC(=O)c1ccc(Cl)cc1Cl	EPAC1 agonist inconclusive, EPAC2 agonist 100µM
COC(=O)[C@]12CCCCC=C1N(CCc1ccc(OC)c(OC)c1)C(=O)[C@H](CC(=O)NCCc1ccccc1OC)C2	none (no result: hERG WT inh, KCNH2 3.1 block)
O=C(CN1C(=O)NC(c2ccccc2)(c2ccccc2)C1=O)N1CCN(c2ccccc2F)CC1	KCNH2 3.1 block -198.1

Screens: PubChem, National Center for Advancing Translational Sciences (NCATS)
